Experimental data taken from PubChem BioAssay AID1159580 (chemical genetic matrix, 2015).
The whole screen tested about 5,500 compounds, of which about 2,000 (36%) were called active. Another 18% or so got no clear call; they are omitted. Cut-off read from the data, not from the text of the source: active = normalized growth mostly below about 0.91 (no sharp cut-off); inconclusive = no clear call, values can overlap the other calls; inactive = mostly above about 0.92. The list shows a part of the results.

Assay: chemical genetic growth profiling, strain panel (AID 1159580);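 note: tested at 20 µM; growth read once vehicle control cultures reached saturation at 30 °C; 1 = growth at the plate median or of vehicle wells; lower values mean less growth of the strain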
Settings: S. cerevisiae deletion strains, growth OD
[1] = locus YAL040C, strain CLN3, stronger effect = lower value
[2] = locus YCL061C, strain MRC1 (second series), stronger effect = lower value
[3] = locus YDR363W, strain ESC2, stronger effect = lower value
[4] = locus YER002W, strain NOP16, stronger effect = lower value
[5] = locus YGR229C, strain SMI1, stronger effect = lower value
[6] = locus YMR263W, strain SAP30, stronger effect = lower value
[7] = locus YMR307W, strain GAS1, stronger effect = lower value
[8] = locus YNL128W, strain TEP1, stronger effect = lower value
[9] = locus YNL153C, strain GIM3, stronger effect = lower value
[10] = locus YNL175C, strain NOP13, stronger effect = lower value
[11] = locus YNL197C, strain WHI3, stronger effect = lower value
[12] = locus YNL224C, strain SQS1, stronger effect = lower value
[13] = locus YOR083W, strain WHI5 (second series), stronger effect = lower value
[14] = locus YPL055C, strain LGE1, stronger effect = lower value
[15] = locus YPL241C, strain CIN2, stronger effect = lower value
[16] = locus YAL013W, strain DEP1, stronger effect = lower value
[17] = locus YDR150W, strain NUM1, stronger effect = lower value
[18] = locus YNL322C, strain KRE1, stronger effect = lower value
[19] = locus YJR075W, strain HOC1, stronger effect = lower value

| SMILES | normalized growth [1] | normalized growth [2] | normalized growth [3] | normalized growth [4] | normalized growth [5] | normalized growth [6] | normalized growth [7] | normalized growth [8] | normalized growth [9] | normalized growth [10] | normalized growth [11] | normalized growth [12] | normalized growth [13] | normalized growth [14] | normalized growth [15] | normalized growth [16] | normalized growth [17] | normalized growth [18] | normalized growth [19] |
| --- | --- | --- | --- | --- | --- | --- | --- | --- | --- | --- | --- | --- | --- | --- | --- | --- | --- | --- | --- |
| CC(CCc1ccc(O)cc1)NCCc1ccc(O)c(O)c1 (configuration not stated) | 1.01 (inactive) | 0.812 (active) | 0.969 (inactive) | 0.993 (inactive) | 0.708 (active) | 1.01 (inactive) | 0.947 (inactive) | 1.01 (inactive) | 0.944 (inactive) | 1.01 (inactive) | 1.03 (inactive) | 1.02 (inactive) | 0.98 (inactive) | 0.756 (active) | 0.927 (active) |  |  |  |  |
| CNCCc1ccc(O)c(O)c1 | 0.991 (inactive) | 0.956 (inactive) | 1.03 (inactive) | 1 (inactive) |  | 1 (inactive) |  | 0.996 (inactive) |  | 1 (inactive) | 1.02 (inactive) | 1 (inactive) | 0.976 (inactive) |  |  | 0.964 (inactive) | 0.922 (active) | 0.979 (inactive) |  |
| C[C@@H](NCCc1ccc(O)cc1)[C@@H](O)c1ccc(O)cc1 | 0.986 (inactive) | 0.989 (inactive) | 0.991 (inactive) | 0.992 (inactive) | 0.99 (inactive) | 0.986 (inactive) | 1.02 (inactive) | 0.994 (inactive) | 1.03 (inactive) | 0.999 (inactive) | 0.992 (inactive) | 0.991 (inactive) | 1 (inactive) | 0.995 (inactive) |  |  | 1.01 (inactive) | 0.974 (inactive) | 0.993 (inactive) |
| CC(=O)NCCc1ccc(O)c(O)c1 | 1.01 (inactive) |  | 1.05 (inactive) | 1 (inactive) |  |  |  | 0.999 (inactive) | 0.986 (inactive) | 1.01 (inactive) | 1.01 (inactive) | 0.998 (inactive) | 1.02 (inactive) |  | 1.01 (inactive) | 1.03 (inactive) |  |  | 1.02 (inactive) |
